Screens from PubChem BioAssay.
The list is not random: actives were taken first. Their share in the collection is about 1.8%.
PI5P4Ka inh: PI5P4K alpha (human) kinase inhibition | PI5P4Kalpha enzyme, ADP-Glo luminescence, 60 min; stronger effect = lower value | max response, % | hit rate 1.2% among 330,000; active means max response of -50% or lower; inconclusive means between -30% and -50%; inactive means -30% or higher; further: value at the top dose of about 77 µM
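Compounds were pin-transferred onto PI5P4Kalpha and substrate in HEPES pH 7.4 buffer with EGTA, CHAPS and 5% DMSO. ATP (5 microM final) started the reaction, which ran 60 minutes at room temperature before ADP-Glo detection.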
Six1-Eya2 inh: blocks human Six1 binding to Eya2; AlphaScreen GST-Six1/His-Eya2 binding, biochemical; stronger effect = lower value; AID 651725; hit rate 0.56% among 360,000; activity change, % (no concentration beside the values)
Target sequence (O00167 whole entry, looked up): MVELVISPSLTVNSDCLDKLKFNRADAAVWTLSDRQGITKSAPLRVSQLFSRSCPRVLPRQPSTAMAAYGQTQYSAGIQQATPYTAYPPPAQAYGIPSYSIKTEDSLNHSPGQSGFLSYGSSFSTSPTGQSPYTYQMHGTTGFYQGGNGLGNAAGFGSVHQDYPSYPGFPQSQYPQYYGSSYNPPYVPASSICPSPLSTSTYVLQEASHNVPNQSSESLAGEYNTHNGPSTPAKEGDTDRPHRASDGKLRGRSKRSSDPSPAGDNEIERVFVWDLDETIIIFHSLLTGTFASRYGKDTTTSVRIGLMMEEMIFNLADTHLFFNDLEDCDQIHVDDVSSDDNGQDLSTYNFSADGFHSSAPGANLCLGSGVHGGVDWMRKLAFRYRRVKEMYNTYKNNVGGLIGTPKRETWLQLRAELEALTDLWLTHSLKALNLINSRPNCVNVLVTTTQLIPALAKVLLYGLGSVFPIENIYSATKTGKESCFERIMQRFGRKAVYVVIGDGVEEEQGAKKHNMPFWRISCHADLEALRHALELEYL
Target sequence (Q15475 whole entry, looked up): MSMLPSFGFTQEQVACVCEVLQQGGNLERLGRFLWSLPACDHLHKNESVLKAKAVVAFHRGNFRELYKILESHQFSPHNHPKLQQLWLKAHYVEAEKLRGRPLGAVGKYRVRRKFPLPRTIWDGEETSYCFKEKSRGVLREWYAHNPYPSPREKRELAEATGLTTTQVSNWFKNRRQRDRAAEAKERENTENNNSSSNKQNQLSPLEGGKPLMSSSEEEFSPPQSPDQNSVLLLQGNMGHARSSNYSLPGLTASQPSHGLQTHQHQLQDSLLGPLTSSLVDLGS
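GST-Six1 + His-Eya2 (5X stock: 250/500 nM); Tris pH 8.0, 300 mM NaCl, 0.05% BSA, 0.02% Tween 20; GSH donor/Ni acceptor beads; 1 h 37 °C dark; AlphaScreen readout.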
Akt phos inh: blocks phosphorylation of Akt | activity change, % for hits at 50 µM | Neuro2A IGF-stimulated pAkt S473 HTRF, 20 min; stronger effect = lower value | hit rate 0.32% among 360,000; in the data active means activity change below about -80%; inconclusive means mostly about -51% to -80%
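Single-point screen (50 µM final compound) in Neuro2A cells stimulated 20 min with 6 nM IGF at 37 deg C. After lysis, Ser473-phosphorylated Akt read by HTRF (ex 330 nm, em 615/665 nm) as the 665/615 ratio.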
CtBP-E1A blk: inhibitors of CtBP/E1A interaction; AlphaScreen GST-E1A/His-CtBP binding, 1536-well; stronger effect = lower value; activity change, % (no concentration beside the values); hit rate 0.49% among 340,000; AID 651724
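GST-E1A and His-tagged CtBP (125 nM each as 5X stock) were preincubated with pin-transferred compound for 2 h at 37 °C in the dark, then glutathione donor and nickel acceptor beads were added for 1 h before AlphaScreen reading.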
PI4K2A inh: inhibitors of human PI4K2A; hit rate 0.13% among 420,000; Q9BTU6; purified PI4K2A, ADP-Glo luminescence, 1 h; stronger effect = lower value; activity change, negative = inhibition, % at 76.9 µM; in the data active means activity change below about -50%; inconclusive means mostly about -30% to -49%;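 further: -100% = wells without enzyme as full effect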
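ADP-Glo luminescence measured ADP generated by PI4K2A enzyme (4 ug/mL before mixing) with 1.2 mM PI substrate (pre-mix) and 300 microM ATP (pre-mix). Tris pH7.5 buffer with MgCl2, Triton X-100; 1 h reaction at ambient temperature.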
* = called active by the depositor. Unless noted, no stated cut-off is given here; in the data, active means activity change below about -65%; inconclusive means mostly about -30% to -63%; inactive means weaker than that. Unless noted, on the % scale 0 is the no-effect control and ±100 the full control effect.

Results for COc1cccc(-c2nnc(SCC(=O)Nc3cc(C)ccc3OC)n2N)c1 ?
PI5P4Ka inh: 0; Six1-Eya2 inh: 5; Akt phos inh: -119%*; CtBP-E1A blk: -2; PI4K2A inh: 3

What do the screens show for `O=C(Nc1ccc(Cl)cc1)c1ccc(-n2cccn2)c([N+](=O)[O-])c1`?
Six1-Eya2 inh: -6; Akt phos inh: inactive; CtBP-E1A blk: -17; PI4K2A inh: -4

Results for COc1ccc(CC(=O)NNC(=O)c2cnccn2)cc1 ?
PI5P4Ka inh: 0; Six1-Eya2 inh: -2; Akt phos inh: inactive; PI4K2A inh: -5

What do the screens show for `CCOC(=O)C1=CCC2C(=O)N(C3CCCCC3)C(=O)C12` (configuration not stated)?
PI5P4Ka inh: -10; Six1-Eya2 inh: 8; Akt phos inh: inactive; CtBP-E1A blk: 5; PI4K2A inh: -7

How did O=C(CN1CCCN(S(=O)(=O)c2ccc(F)cc2)CC1)Nc1ccccc1Br do in these assays?
PI5P4Ka inh: 6; Six1-Eya2 inh: -1; Akt phos inh: inactive; CtBP-E1A blk: -3; PI4K2A inh: 0

What do the screens show for `CC(C)N(CCNC(=O)c1ccc(NC2=NC3CS(=O)(=O)CC3S2)cc1)Cc1ccco1` (configuration not stated)?
PI5P4Ka inh: 2; Six1-Eya2 inh: 3; Akt phos inh: inactive; CtBP-E1A blk: 6; PI4K2A inh: -5

What do the screens show for `CCOC(=O)N1CCN(C2=C(NS(=O)(=O)c3ccc(NC(C)=O)cc3)C(=O)c3ccccc3C2=O)CC1`?
PI5P4Ka inh: 0; Six1-Eya2 inh: -18; Akt phos inh: inactive; PI4K2A inh: inconclusive

Results for [O-]c1c[n+](-c2ccc(-[n+]3cc([O-])on3)cc2)no1 ?
PI5P4Ka inh: -56*; Six1-Eya2 inh: -6; Akt phos inh: inactive; CtBP-E1A blk: 5; PI4K2A inh: -8

What do the screens show for `Cc1cccc(NC(=O)CC(C)S(=O)(=O)c2ccc3c(c2)NC(=O)CO3)c1C` (configuration not stated)?
PI5P4Ka inh: -1; Six1-Eya2 inh: 2; Akt phos inh: inactive; PI4K2A inh: -2

What do the screens show for `O=[N+]([O-])c1cccc(COc2ncnc3cc([N+](=O)[O-])ccc23)c1`?
PI5P4Ka inh: -14; Six1-Eya2 inh: -72*; Akt phos inh: inactive; CtBP-E1A blk: -88*; PI4K2A inh: -9

How did Cn1c(SCC(=O)NNC(=O)c2ccc(Br)cc2)nnc1-c1cccnc1 do in these assays?
PI5P4Ka inh: 0; Six1-Eya2 inh: 2; Akt phos inh: inactive; PI4K2A inh: 3

How did COC(=O)C1C(O)=C(C=NCc2ccccc2)C(=O)CC1(C)C (configuration not stated) do in these assays?
PI5P4Ka inh: 1; Six1-Eya2 inh: -1; Akt phos inh: -114%*; CtBP-E1A blk: 7; PI4K2A inh: 2

Results for N=C(N)SCCc1cccc(CCSC(=N)N)c1 ?
PI5P4Ka inh: 1; Six1-Eya2 inh: 2; Akt phos inh: inactive; CtBP-E1A blk: -7; PI4K2A inh: 0

What do the screens show for `O=[N+]([O-])c1ccccc1/C=N/Nc1nccnc1Cl`?
Six1-Eya2 inh: -2; CtBP-E1A blk: -2; PI4K2A inh: -3

What do the screens show for `CCOC(=O)Cc1csc(SCC(=O)Nc2sc3c(c2C(N)=O)CCC3)n1`?
PI5P4Ka inh: -90*; Six1-Eya2 inh: -27; Akt phos inh: inactive; CtBP-E1A blk: -5; PI4K2A inh: -8

What do the screens show for `O=C(CN1C(=O)CCC1=O)Nc1nc(-c2ccccn2)cs1`?
PI5P4Ka inh: -4; Six1-Eya2 inh: -88*; Akt phos inh: inactive; CtBP-E1A blk: inconclusive; PI4K2A inh: 2

How did O=C1C=C(C2OC(CO)C(O)C2O)C(=O)N1 (configuration not stated) do in these assays?
PI5P4Ka inh: -54*; Six1-Eya2 inh: 1; Akt phos inh: inactive; CtBP-E1A blk: -1; PI4K2A inh: -1

How did OCC1OC(Oc2cccc3ccccc23)C(O)C(O)C1O (configuration not stated) do in these assays?
PI5P4Ka inh: -7; Six1-Eya2 inh: 6; Akt phos inh: inactive; CtBP-E1A blk: 9; PI4K2A inh: -8

What do the screens show for `Cc1ccc(/C=C2/NC(=O)N(Cc3ccccc3)C2=O)o1`?
PI5P4Ka inh: -57*; Six1-Eya2 inh: -5; Akt phos inh: inactive; CtBP-E1A blk: 4; PI4K2A inh: -6

What do the screens show for `CCOC(=O)c1c2c3c(cccc3n(C)c1=O)C(=O)c1ccccc1-2`?
PI5P4Ka inh: -1; Six1-Eya2 inh: -69*; Akt phos inh: inactive; CtBP-E1A blk: -83*; PI4K2A inh: 2

How did O=[N+]([O-])c1cc(Cl)ccc1-c1nc(-c2ccccc2)no1 do in these assays?
PI5P4Ka inh: 20; Six1-Eya2 inh: inconclusive; Akt phos inh: inactive; CtBP-E1A blk: -16; PI4K2A inh: -1

What do the screens show for `Cc1cc([N+](=O)[O-])nn1Cc1ccc(C(=O)N/N=C/c2ccc(F)cc2)cc1`?
PI5P4Ka inh: 1; Six1-Eya2 inh: 0; Akt phos inh: inactive; CtBP-E1A blk: -6; PI4K2A inh: 3

How did Cc1cccc(C(=O)Oc2ccc(/C=N/NC(=O)c3cc(O)cc(O)c3)cc2)c1 do in these assays?
PI5P4Ka inh: -77*; Six1-Eya2 inh: inconclusive; Akt phos inh: inactive; CtBP-E1A blk: inconclusive; PI4K2A inh: 1

Results for CCCc1nnc(NC(=O)CCC(=O)NCc2ccccc2Cl)s1 ?
PI5P4Ka inh: -1; Six1-Eya2 inh: -2; PI4K2A inh: -1

What do the screens show for `COc1ccc(NC(C)=O)cc1NC(=O)CSc1nnc(C2CCCCC2)n1N`?
PI5P4Ka inh: -7; Six1-Eya2 inh: 4; Akt phos inh: inactive; CtBP-E1A blk: 14; PI4K2A inh: 1

Results for NS(=O)(=O)c1ccc(N=Nc2c(O)c(C(=O)O)cc3ccccc23)cc1 ?
PI5P4Ka inh: -95*; Six1-Eya2 inh: -20; Akt phos inh: inactive; PI4K2A inh: -18

What do the screens show for `CCOc1cc(C(=S)N2CCN(C)CC2)ccc1OCC(=O)N1CCOCC1`?
PI5P4Ka inh: 3; Six1-Eya2 inh: 1; Akt phos inh: -112%*; CtBP-E1A blk: 5; PI4K2A inh: 2

What do the screens show for `COc1ccccc1S(=O)(=O)Cc1ccc(C(=O)N2CCN(c3ccccn3)CC2)o1`?
PI5P4Ka inh: -5; Six1-Eya2 inh: 5; Akt phos inh: inactive; CtBP-E1A blk: -3; PI4K2A inh: -2

How did COc1ccc(-c2cc(-c3ccccc3)nc(N)n2)c(O)c1 do in these assays?
PI5P4Ka inh: 138; Six1-Eya2 inh: -77*; Akt phos inh: inactive; CtBP-E1A blk: -25; PI4K2A inh: 12
